For 20 compounds, growth inhibition, inhibition and outcome results are on record in PubChem BioAssay.

By inhibition is commonly meant the drop in the measured response relative to a control, in per cent.

A short description of test [1]: antimalarial activity against Dd2 strain (AID 2302;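 active = growth inhibition above 50% at the single 2 µM test dose, taken to imply half-maximal potency below 2 µM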;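 also: 0% = DMSO untreated growth and 100% = chloroquine plus artemisinin killed control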). Conditions: P. falciparum Dd2 in RBCs, LDH growth readout, 72 h; at 2 µM; stronger effect = higher value.
Test [2] can be described thus: HepG2 cytotoxicity, primary screen, cytotoxicity control for P. falciparum antimalarial project, cell-based, ATP luminescence (AID 2303;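 active = inhibition above 50%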;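 also: 0% = DMSO wells and 100% = digitonin-killed cells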). As to conditions: HepG2 viability, 24-48 h, at 10 µM, stronger effect = higher value.
Test [3] addresses L-lactate dehydrogenase (Plasmodium falciparum (isolate CDC / Honduras)) (UniProt Q27743). The test is described as follows: PfLDH activity inhibition – cell lysate, 3D7 strain, counter-screen for P. falciparum growth inhibition project (AID 2304).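 Also: 0% = vehicle and 100% = reference inhibitor.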 Conditions: P. falciparum 3D7 crude extract, LDH APAD/NBT absorbance; at 2 µM; stronger effect = higher value. (In general: The purpose of a counterscreen is to sort out artefacts and off-target activity.)

Test [4] in a line: inhibition of 3D7 malaria parasite growth – strain 3D7 (AID 2306).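 Also: 0% = DMSO wells and 100% = chloroquine plus artemisinin control wells.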 As to conditions: P. falciparum 3D7 erythrocytic growth, LDH absorbance, 72 h; at 2 µM; stronger effect = higher value.
Test [5] addresses Calcium-dependent protein kinase 1 (Plasmodium falciparum (isolate 3D7)) (UniProt P62344). The test is described as follows: PfCDPK1 kinase inhibitors, biochemical, TCAMS library (AID 1159585; cut-off not given, nearly all actives have IC50 up to about 0.98 µM;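 also: inhibitors leave more ATP so luminescence rises with inhibition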). As to conditions: recombinant PfCDPK1, Kinase-Glo ATP depletion luminescence. In general terms: Kinase-Glo reads ATP consumption through a luciferase reaction.
Test [6] deals with Plasmodium falciparum protein kinase 6 (PK6, PF3D7_1337100) (UniProt Q8IDW1). Briefly: PfPK6 kinase inhibitors, biochemical, TCAMS library (AID 1159586). Conditions: recombinant PfPK6, Kinase-Glo ATP depletion luminescence.
In test [7] the target is Protein kinase 7 (PK7), Plasmodium falciparum 3D7 (PF3D7_0213400) (UniProt Q7YTF7). Briefly: inhibition of Plasmodium PK7 catalytic activity – biochemical, TCAMS antimalarial set, Kinase-Glo luminescence (AID 1159587). Conditions: recombinant PfPK7, Kinase-Glo ATP depletion luminescence.
Test [8] deals with Calcium-dependent protein kinase 4 (Plasmodium falciparum (isolate 3D7)) (UniProt Q8IBS5). Briefly: PfCDPK4 kinase inhibitors, biochemical, TCAMS library (AID 1159588; cut-off not given, nearly all actives have IC50 up to about 0.91 µM). Conditions: recombinant PfCDPK4, Kinase-Glo ATP depletion luminescence.

Each structure is given as a SMILES string. Unmarked numbers belong to inactive results. For some of these results: Measured potencies and affinities stand elsewhere. The source made the active and inactive calls. Unless noted, no rule for the calls is given here.

L-lactate dehydrogenase (Plasmodium falciparum (isolate CDC / Honduras)), sequence (Q27743 whole entry, looked up): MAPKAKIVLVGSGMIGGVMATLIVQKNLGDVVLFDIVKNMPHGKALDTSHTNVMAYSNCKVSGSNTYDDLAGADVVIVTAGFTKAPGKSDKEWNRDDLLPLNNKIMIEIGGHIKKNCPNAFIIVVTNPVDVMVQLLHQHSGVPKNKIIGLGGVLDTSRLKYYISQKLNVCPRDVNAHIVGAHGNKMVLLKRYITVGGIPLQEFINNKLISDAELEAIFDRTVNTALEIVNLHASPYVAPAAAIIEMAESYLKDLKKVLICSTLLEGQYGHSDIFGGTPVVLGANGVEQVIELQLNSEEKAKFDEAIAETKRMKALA
Calcium-dependent protein kinase 1 (Plasmodium falciparum (isolate 3D7)), sequence (P62344 whole entry, looked up): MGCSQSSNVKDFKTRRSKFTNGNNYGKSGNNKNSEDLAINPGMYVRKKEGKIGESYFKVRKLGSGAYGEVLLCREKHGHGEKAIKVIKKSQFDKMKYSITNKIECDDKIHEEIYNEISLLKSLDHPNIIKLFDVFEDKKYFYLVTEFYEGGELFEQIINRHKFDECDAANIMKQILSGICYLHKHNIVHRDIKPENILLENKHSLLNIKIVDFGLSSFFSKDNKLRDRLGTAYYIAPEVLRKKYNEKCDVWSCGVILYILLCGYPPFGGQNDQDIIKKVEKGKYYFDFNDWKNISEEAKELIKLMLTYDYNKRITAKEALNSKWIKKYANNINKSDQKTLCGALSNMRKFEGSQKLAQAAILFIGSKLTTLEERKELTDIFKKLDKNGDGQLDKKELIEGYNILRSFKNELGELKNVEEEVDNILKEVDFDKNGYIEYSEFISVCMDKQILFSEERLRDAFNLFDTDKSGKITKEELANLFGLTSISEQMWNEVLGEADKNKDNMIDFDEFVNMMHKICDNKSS
Calcium-dependent protein kinase 4 (Plasmodium falciparum (isolate 3D7)), sequence (Q8IBS5 whole entry, looked up): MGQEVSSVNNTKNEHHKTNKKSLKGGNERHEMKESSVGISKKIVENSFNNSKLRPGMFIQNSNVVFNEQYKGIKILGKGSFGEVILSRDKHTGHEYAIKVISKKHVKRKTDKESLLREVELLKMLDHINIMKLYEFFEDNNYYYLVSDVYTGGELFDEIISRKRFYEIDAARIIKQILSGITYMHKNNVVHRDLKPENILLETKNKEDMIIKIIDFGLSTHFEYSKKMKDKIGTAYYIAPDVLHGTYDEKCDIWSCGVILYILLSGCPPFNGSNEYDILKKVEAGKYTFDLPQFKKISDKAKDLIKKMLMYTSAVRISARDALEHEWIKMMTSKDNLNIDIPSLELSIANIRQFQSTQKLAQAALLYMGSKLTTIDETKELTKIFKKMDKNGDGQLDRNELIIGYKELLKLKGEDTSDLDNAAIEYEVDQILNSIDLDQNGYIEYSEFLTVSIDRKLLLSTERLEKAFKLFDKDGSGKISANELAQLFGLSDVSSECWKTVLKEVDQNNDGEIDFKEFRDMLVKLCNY
Plasmodium falciparum protein kinase 6 (PK6, PF3D7_1337100), sequence (Q8IDW1 1-305): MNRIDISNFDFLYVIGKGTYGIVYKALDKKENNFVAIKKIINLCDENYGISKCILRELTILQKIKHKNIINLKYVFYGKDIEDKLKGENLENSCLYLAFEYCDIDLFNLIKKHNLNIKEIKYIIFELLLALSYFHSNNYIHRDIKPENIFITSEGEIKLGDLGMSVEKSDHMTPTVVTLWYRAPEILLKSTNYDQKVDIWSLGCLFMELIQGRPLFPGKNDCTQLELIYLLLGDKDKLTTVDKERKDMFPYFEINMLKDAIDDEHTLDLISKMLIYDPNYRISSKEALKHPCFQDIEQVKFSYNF
Protein kinase 7 (PK7), Plasmodium falciparum 3D7 (PF3D7_0213400), sequence (Q7YTF7 1-343): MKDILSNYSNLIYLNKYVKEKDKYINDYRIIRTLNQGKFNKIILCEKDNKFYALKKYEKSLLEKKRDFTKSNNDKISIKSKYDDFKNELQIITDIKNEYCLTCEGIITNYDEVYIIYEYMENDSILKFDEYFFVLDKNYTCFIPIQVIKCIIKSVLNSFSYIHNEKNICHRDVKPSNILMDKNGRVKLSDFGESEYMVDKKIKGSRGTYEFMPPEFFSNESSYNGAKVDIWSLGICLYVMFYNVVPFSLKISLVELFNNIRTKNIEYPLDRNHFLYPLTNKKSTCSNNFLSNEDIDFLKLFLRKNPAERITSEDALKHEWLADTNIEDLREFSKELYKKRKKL

On to `Cc1cccc2[nH]c(-c3ccc(-c4ccc(NC(=O)Nc5ccc(F)c(F)c5F)cc4)s3)nc12`, for which the growth inhibition is 99% (active) in test [1] and 100% (active) in test [4]. The inhibition in test [2] is 58% (active); in test [3], 2%. The outcome in test [5], in test [6], in test [7] and in test [8] was inactive.
Turning to `CN1CCN(CCCN(Cc2csc(-c3ccc(CNCc4ccccc4)cc3)n2)C(=O)c2cc(F)cc(F)c2)CC1`, the growth inhibition in test [1] was 53% (active); in test [4], 97% (active). The inhibition in test [2] was 60% (active); in test [3] it was -2%. The outcome in test [5], in test [6], in test [7] and in test [8] was inactive.
In the case of `CC(Nc1ccc2c(c1)CCC2)C(=O)Nc1cc(C(F)(F)F)ccc1N1CCOCC1` (stereo not given), the growth inhibition in test [1] and in test [4] was 100% (active) in each case. Besides, the inhibition in test [2] is -3%; in test [3] it was -1%. The result in test [5], in test [6], in test [7] and in test [8] was inactive.
For the compound `O=C(/C=C/c1ccc(Cl)c(Cl)c1)NCCCCCCN1CCCN(C(=O)Nc2ccc(Cl)c(Cl)c2)CC1`, the growth inhibition was 8% in test [1] and 100% (active) in test [4]. Besides, the inhibition in test [2] was 25%; in test [3], -1%. For the same compound, the result in test [5], in test [6], in test [7] and in test [8] was inactive.
Turning to `Cc1cccc2[nH]c(-c3ccc(-c4cccc(NC(=O)c5cccc(C(N)=O)c5)c4)cc3)nc12`, the results for the growth inhibition in test [1] and in test [4] were 87% (active) and 84% (active), respectively. In addition, the inhibition was 14% in test [2] and -1% in test [3]. In addition, the result in test [5], in test [6], in test [7] and in test [8] was inactive.
Take `O=S(=O)(Nc1ccc(-c2ccc(CN3CCCC3)cc2)cc1)c1cccc2cccnc12`: the growth inhibition was 10% in test [1] and 91% (active) in test [4]. The inhibition in test [2] was 37%; in test [3], -8%. For the same compound, the outcome in test [5], in test [6], in test [7] and in test [8] was inactive.
With `NS(=O)(=O)c1ccccc1Nc1nc(Nc2ccc(N3CCOCC3)cc2)nc2c1CCC2`, the growth inhibition in test [1] was 99% (active); in test [4], 96% (active). For the same compound, the inhibition is 21% in test [2] and -1% in test [3]. Also, the outcome in test [5], in test [6], in test [7] and in test [8] was inactive.
With `O=c1[nH]c2ccc3[nH]cccc3c2c1C=Nc1ccc(N2CCN(CCO)CC2)cc1`, the growth inhibition is 55% (active) in test [1] and 86% (active) in test [4]. The inhibition in test [2] is 34%; in test [3], -6%. Further, the result in test [5], in test [6], in test [7] and in test [8] was inactive.
As to `Cc1cc(CN2CCC(N3CC(c4ccccc4)(c4ccccc4)OCC3=O)C2)ccc1O` (stereo not given), the values for the growth inhibition in test [1] and in test [4] were 52% (active) and 89% (active), respectively. In addition, the inhibition in test [2] and in test [3] was 3% each time. The result in test [5], in test [6], in test [7] and in test [8] was inactive.
With `O=C(/C=C/c1ccc(Cl)c(Cl)c1)NCCCCCN1CC[C@H](NC(=O)c2sc3ccccc3c2Cl)C1`, the growth inhibition in test [1] was 3%; in test [4] it was 97% (active). Moreover, the inhibition is 26% in test [2] and -2% in test [3]. In addition, the outcome in test [5], in test [6], in test [7] and in test [8] was inactive.
In the case of `O=C(/C=C/c1ccc(Cl)c(Cl)c1)NCCCCN1CCCN(C(=O)Nc2ccc(C(F)(F)F)cc2)CC1`, the results for the growth inhibition in test [1] and in test [4] were -1% and 94% (active), respectively. In addition, the inhibition in test [2] was 35%; in test [3], 5%. Further, the result in test [5], in test [6], in test [7] and in test [8] was inactive.
As for `CCOc1cc(C)ccc1N1CCN(CCN2CCC(NC(=O)c3ccc(-c4ccc(C#N)cc4)cc3)CC2)CC1`, the growth inhibition in test [1] is 3%; in test [4] it was 84% (active). Besides, the figures for the inhibition in test [2] and in test [3] were 9% and -1%, respectively. Further, the result in test [5], in test [6], in test [7] and in test [8] was inactive.
As for `COc1cc(Cc2cnc(N)nc2N)cc(OC)c1OCCNC(=O)[C@@H](N)CCC(=O)O`, the growth inhibition in test [1] was -4%; in test [4], 96% (active). The inhibition in test [2] is -1%; in test [3], -6%. Also, the outcome in test [5], in test [6], in test [7] and in test [8] was inactive.
`Oc1ccc(CCNc2nc(NCc3cccc(OCc4cccc(F)c4)c3)nc(N3CCNCC3)n2)cc1`: the growth inhibition is -7% in test [1] and 86% (active) in test [4]. The inhibition in test [2] was 27%; in test [3], -3%. The result in test [5], in test [6], in test [7] and in test [8] was inactive.
As to `Cc1cnn(-c2cccc(C(=O)NC3CCC(CCN4CCc5ccc(C#N)cc5CC4)CC3)c2)c1` (stereo not given), the growth inhibition in test [1] is 48%; in test [4], 94% (active). Further, the inhibition was 24% in test [2] and -9% in test [3]. Moreover, the result in test [5], in test [6], in test [7] and in test [8] was inactive.
Turning to `O=C(Nc1ccccc1)N(Cc1cccc(-c2cccc(CNCc3ccc4c(c3)OCO4)c2)c1)C1CCN(Cc2ccccc2)CC1`, the growth inhibition in test [1] is 84% (active); in test [4], 101% (active). The inhibition in test [2] is 96% (active); in test [3] it was 0%. In addition, the outcome in test [5], in test [6], in test [7] and in test [8] was inactive.
Turning to `COc1ccc(Nc2nc(NCc3ccco3)c3ccccc3n2)cc1`, the values for the growth inhibition in test [1] and in test [4] were 76% (active) and 99% (active), respectively. Further, the inhibition was 38% in test [2] and -4% in test [3]. Besides, the outcome in test [5], in test [6], in test [7] and in test [8] was inactive.
With `Nc1nc(N)c2c(Cc3ccccc3)cccc2n1`, the growth inhibition is 3% in test [1] and 94% (active) in test [4]. Also, the inhibition is 68% (active) in test [2] and -7% in test [3]. Moreover, the result in test [5], in test [6], in test [7] and in test [8] was inactive.
For `N#Cc1ccc(-c2ccc(C(=O)NCCCCN3CCC(c4cn(CCCO)c5ccccc45)CC3)cc2)cc1`, the growth inhibition is 56% (active) in test [1] and 98% (active) in test [4]. The inhibition in test [2] was 31%; in test [3] it was -2%. The result in test [5], in test [6], in test [7] and in test [8] was inactive.
As to `O=c1cc(NCCCCNCc2cccc(C(F)(F)F)c2)[nH]c2ccccc12`, the growth inhibition in test [1] was 34%; in test [4], 94% (active). The inhibition was 13% in test [2] and -1% in test [3]. The result in test [5], in test [6], in test [7] and in test [8] was inactive.
